Reference: ChEMBL document CHEMBL3988442, “University of Dundee, Small-Polar-MMV Screening Library” (2021)
For some assays here: Potency and affinity values are given separately.

Columns and labels:
Parameters in all cases: scale not given: direction of the effect not stated beside the values
[1] = target: Protein translocase subunit SecA (Escherichia coli (strain K12)) (UniProt P10408); assay: Assay to Identify E. coli SecA ATPase Inhibitors; assay type: functional; settings: 30 µM
[2] = target: T1, Ubiquitin-activating enzyme e1, putative (Leishmania donovani (strain BPK282A1)) (UniProt E9BSI1); assay: Leishmania donovani Ubiquitin Activating Enzyme (LdE1); assay type: functional; settings: 30 µM
T1 sequence (whole entry): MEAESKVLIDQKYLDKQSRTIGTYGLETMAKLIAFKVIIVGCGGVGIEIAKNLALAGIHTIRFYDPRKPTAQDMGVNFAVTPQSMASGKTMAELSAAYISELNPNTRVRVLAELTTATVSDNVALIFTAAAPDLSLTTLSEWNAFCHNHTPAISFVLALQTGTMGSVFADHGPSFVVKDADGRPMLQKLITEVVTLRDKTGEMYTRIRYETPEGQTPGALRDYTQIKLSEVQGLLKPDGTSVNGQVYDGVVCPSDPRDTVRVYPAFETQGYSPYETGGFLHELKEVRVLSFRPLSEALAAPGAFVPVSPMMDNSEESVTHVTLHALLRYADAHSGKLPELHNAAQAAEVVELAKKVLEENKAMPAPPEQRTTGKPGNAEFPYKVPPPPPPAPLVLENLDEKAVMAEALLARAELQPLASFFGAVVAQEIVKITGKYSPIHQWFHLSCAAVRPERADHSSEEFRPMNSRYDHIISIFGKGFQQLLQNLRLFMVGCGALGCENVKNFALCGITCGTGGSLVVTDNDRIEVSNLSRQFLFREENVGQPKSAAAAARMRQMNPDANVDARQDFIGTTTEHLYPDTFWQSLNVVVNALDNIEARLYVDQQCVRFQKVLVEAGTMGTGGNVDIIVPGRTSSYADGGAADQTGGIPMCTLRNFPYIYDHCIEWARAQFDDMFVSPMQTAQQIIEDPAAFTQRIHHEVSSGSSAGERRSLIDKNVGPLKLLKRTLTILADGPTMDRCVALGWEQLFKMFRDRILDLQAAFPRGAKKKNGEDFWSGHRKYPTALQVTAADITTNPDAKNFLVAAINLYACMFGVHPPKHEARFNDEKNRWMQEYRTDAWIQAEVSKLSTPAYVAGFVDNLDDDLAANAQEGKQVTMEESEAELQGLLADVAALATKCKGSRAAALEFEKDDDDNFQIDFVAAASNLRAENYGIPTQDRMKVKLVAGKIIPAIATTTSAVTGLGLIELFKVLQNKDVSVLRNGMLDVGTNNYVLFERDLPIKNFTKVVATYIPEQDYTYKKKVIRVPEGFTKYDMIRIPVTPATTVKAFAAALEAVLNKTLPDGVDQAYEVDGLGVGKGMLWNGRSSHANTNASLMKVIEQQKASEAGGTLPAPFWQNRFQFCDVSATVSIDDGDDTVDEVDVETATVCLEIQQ

[3] = target: AMP-activated protein kinase, AMPK (Homo sapiens) (UniProt P54646+O43741+P54619+Q9UGJ0+Q9Y478+Q13131+Q9UGI9); assay: AMP-dependent Kinase enzyme assay. An in vitro enzyme assay that detects ADP turnover that is directly proportional to AMPK activity. This uses naive AMPK that is activated during the assay with MK-8722; assay type: functional; settings: 30 µM
[4] = target: Sialic acid-binding Ig-like lectin 9 (Homo sapiens) (UniProt Q9Y336); assay: Hs-Siglec9 ALPHAscreen SOP 20170721; settings: 10 µM
[5] = test system: Trypanosoma cruzi; assay: Trypanosoma cruzi phosphomannomutase and mannose-1-phosphate guanylyltransferase assay; assay type: functional; settings: 10 µM
[6] = target: T2, Arginase-2, mitochondrial (Homo sapiens) (UniProt P78540); assay: in vitro enzyme assay to detect the production of urea directly proportional to the activity of Arginase II; assay type: functional; settings: 33.3 µM; further: in the data most compounds retested in dose-response had high values
T2 sequence (whole entry): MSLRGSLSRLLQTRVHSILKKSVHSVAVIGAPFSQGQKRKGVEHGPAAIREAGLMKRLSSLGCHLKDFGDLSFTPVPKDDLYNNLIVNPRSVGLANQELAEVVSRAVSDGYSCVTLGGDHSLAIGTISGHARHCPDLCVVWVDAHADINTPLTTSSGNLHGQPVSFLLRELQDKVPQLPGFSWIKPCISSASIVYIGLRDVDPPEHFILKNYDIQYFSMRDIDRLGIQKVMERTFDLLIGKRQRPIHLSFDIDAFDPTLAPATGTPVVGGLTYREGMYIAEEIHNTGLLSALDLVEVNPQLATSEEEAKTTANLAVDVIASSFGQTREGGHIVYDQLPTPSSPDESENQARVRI

[7] = target: T3, Proteasome subunit beta (Trypanosoma cruzi) (UniProt O96673); assay: Trypanosoma cruzi proteasome chymotrypsin-like activity (TcProtChymo) assay.; further: in the data most compounds retested in dose-response had high values; assay type: functional; settings: 9.37 µM
T3 sequence (whole entry): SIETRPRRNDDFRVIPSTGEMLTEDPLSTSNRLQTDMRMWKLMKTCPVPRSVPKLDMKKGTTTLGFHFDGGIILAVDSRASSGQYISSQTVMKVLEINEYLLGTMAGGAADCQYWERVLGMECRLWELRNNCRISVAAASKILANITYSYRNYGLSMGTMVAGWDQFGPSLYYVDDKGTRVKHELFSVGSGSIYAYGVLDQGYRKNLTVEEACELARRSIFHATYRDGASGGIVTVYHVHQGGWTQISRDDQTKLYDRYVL

[8] = species: Homo sapiens; assay: To identify inhibition of the IFN signalling (Jak-Stat) pathway via expression of an eGFP reporter gene under the control of an IFN-stimulated response element (ISRE) containing MxA promoter.; assay type: functional; settings: 30 µM
[9] = target: T4, Tyrosyl-tRNA synthetase, putative (Trypanosoma cruzi (strain CL Brener)) (UniProt Q4DSP6); assay: Trypanosoma cruzi tyrosyl tRNA synthetase (TcYRS) _High Tyrosine SOP; assay type: functional; settings: 30 µM; further: in the data most compounds retested in dose-response had high values
T4 sequence (whole entry): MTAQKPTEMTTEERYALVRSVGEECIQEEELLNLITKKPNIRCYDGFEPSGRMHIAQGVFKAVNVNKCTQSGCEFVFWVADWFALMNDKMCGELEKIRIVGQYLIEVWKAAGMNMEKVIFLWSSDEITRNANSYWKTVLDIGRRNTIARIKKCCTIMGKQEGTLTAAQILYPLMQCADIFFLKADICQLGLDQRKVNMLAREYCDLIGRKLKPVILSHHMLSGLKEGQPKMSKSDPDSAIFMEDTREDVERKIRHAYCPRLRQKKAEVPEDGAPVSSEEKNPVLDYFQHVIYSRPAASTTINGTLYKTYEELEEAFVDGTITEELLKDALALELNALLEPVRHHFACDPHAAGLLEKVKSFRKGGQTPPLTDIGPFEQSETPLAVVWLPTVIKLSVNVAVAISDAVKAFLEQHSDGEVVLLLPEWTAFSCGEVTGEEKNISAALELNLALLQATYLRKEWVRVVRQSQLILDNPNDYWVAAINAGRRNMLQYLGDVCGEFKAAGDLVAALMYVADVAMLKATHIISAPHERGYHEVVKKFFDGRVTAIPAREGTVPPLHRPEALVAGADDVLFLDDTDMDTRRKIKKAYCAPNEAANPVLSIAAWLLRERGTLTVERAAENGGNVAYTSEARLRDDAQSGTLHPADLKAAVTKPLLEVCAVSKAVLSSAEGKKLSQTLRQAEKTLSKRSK

[10] = target: T4, Tyrosyl-tRNA synthetase, putative (Trypanosoma cruzi (strain CL Brener)); assay: Trypanosoma cruzi tyrosyl tRNA synthetase (TcYRS) SOP; assay type: functional; settings: 30 µM
[11] = target: Chromo domain-containing protein 1 (Saccharomyces cerevisiae (strain ATCC 204508 / S288c) (Baker's yeast)) (UniProt P32657); assay: ScCHD-1 Enzyme Inhibition Assay; assay type: functional; settings: 30 µM; further: in the data most compounds retested in dose-response had high values
Chain of Chromo domain-containing protein 1 (Saccharomyces cerevisiae (strain ATCC 204508 / S288c) (Baker's yeast)) (P32657 whole entry, the tested form may be a part): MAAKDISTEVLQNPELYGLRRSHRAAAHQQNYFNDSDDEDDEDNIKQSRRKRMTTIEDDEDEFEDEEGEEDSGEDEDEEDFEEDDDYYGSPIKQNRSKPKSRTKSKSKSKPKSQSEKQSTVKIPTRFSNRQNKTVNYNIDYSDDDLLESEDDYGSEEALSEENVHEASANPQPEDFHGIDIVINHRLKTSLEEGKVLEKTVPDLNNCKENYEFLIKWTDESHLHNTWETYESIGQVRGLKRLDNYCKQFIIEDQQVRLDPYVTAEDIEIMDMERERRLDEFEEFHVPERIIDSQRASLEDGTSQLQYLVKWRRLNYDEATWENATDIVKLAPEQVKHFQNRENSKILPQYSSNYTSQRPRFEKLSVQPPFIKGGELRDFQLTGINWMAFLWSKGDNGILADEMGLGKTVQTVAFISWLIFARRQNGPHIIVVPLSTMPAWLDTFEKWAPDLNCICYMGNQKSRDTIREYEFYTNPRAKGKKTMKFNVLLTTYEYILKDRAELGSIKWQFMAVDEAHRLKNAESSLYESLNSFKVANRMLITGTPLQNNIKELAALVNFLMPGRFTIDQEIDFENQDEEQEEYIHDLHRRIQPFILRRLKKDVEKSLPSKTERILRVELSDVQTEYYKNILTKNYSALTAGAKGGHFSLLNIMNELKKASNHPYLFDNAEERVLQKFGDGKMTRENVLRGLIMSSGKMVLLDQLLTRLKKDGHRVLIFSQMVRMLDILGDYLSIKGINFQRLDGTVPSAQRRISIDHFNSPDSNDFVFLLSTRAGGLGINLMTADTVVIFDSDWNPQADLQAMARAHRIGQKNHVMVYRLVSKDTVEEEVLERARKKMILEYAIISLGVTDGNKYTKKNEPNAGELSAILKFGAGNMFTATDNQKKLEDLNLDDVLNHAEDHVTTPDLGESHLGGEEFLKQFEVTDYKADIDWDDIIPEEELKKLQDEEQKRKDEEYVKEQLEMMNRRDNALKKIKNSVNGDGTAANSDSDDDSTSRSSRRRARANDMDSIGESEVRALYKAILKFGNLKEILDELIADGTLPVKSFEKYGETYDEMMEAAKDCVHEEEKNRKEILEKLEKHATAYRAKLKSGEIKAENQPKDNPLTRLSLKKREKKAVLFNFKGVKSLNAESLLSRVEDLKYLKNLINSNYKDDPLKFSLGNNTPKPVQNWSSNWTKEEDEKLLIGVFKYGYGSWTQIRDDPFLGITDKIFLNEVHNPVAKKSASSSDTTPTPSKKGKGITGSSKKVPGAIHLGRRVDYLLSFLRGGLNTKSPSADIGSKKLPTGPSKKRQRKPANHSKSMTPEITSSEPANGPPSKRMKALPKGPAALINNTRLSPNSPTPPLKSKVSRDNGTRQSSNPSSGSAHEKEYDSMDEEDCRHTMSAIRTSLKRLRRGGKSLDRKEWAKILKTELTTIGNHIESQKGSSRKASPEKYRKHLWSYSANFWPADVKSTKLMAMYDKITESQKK

Chain of Sialic acid-binding Ig-like lectin 9 (Homo sapiens) (Q9Y336 whole entry): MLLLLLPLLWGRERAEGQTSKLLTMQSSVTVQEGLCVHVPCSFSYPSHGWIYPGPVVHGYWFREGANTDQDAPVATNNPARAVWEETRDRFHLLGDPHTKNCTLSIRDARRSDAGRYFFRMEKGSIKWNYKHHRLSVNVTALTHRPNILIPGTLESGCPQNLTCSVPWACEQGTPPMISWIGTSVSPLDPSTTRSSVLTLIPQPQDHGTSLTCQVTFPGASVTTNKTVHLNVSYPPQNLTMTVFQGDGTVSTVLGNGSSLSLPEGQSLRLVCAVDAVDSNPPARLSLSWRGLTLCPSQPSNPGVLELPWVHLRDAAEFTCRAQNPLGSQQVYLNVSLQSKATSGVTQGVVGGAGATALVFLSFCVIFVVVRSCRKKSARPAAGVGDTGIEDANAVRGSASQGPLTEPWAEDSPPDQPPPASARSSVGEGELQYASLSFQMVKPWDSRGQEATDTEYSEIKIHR
Chain of Protein translocase subunit SecA (Escherichia coli (strain K12)) (P10408 whole entry): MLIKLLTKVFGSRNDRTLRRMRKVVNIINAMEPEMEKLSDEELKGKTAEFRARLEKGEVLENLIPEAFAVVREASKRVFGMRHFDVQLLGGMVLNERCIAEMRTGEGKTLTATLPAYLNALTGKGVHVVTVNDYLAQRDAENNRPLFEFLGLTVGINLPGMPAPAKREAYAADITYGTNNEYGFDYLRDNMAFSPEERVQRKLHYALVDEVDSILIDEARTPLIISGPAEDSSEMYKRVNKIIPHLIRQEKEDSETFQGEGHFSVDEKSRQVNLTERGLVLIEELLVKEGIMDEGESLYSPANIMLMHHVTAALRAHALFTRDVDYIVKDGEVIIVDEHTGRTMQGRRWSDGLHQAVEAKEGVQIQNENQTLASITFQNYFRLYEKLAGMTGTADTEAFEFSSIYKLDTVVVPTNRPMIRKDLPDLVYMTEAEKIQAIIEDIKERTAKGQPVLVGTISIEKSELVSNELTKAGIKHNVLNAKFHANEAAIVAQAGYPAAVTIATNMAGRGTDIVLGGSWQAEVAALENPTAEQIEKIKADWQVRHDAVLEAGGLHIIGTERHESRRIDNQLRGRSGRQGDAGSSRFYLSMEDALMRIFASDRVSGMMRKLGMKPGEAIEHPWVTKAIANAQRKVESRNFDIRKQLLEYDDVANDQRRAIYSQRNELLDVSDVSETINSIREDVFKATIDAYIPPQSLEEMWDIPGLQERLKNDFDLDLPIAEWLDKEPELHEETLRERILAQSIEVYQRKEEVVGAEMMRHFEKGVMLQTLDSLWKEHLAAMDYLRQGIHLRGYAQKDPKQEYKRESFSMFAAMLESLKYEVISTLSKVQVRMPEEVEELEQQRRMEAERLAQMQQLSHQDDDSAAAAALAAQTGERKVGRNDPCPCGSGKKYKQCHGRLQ

SMILES	Percent Effect [1] [%]	Percent Effect [2] [%]	Percent Effect [3] [%]	Percent Effect [4] [%]	Percent Effect [5] [%]	Percent Effect [6] [%]	Percent Effect [7] [%]	Percent Effect [8] [%]	Percent Effect [9] [%]	Percent Effect [10] [%]	Percent Effect [11] [%]
COc1ccccc1Oc1ncccc1CNC(=O)C(C)N1CCCC1 (stereo unspecified)	-3.48	12.5	-6.43	29.1	3.4	50.3	11.8	-6.43	4.21	12.8	-9.98
CC(C)COC(C)C(=O)NCc1ccc(OC(C)C)nc1 (stereo unspecified)	-1.41	15.6	-0.374	1.85	2.84	1.9	11.1	-12.7	8.57	25.9	-24.5
CC(C)C(C(=O)N1CCC(Nc2cccnn2)CC1)n1cncn1 (stereo unspecified)	-0.999	-2.7	-4.26	1.29	-6.51	1.2	5.59	9.97	0.493	-1.24	-1.75
Cn1cnc2c1CCN(Cc1nc(-c3ccsc3)no1)C2	-6.98	18.9	-7.09	15.8	10.7	-3.14	5.57	2.25	7.92	25.6	-9.67
Cc1cc(CN2CCN(C(=O)NC(C)c3cccnc3)CC2)on1 (stereo unspecified)	-2.66	13.2	-2.63	3.25	8.08	1.92	10.7	2.49	-0.49	19.5	-6.79
Cc1cc(N2CCC(N(C)C(=O)c3ccccc3)CC2)nc(C)n1	-2.59	19.2	2.37	4.5	5.09	10.4	11.4	29.3	7.53	17.5	-8.12
COCC(=O)N1CC[C@H]2C[C@H](C)O[C@@H]2C1	-3.06	13.3	4.66	-5.49	4.53	-2.56	17.4	-11.4	7.45	14.1	-3.21
NC(=O)c1ccc(NC(=O)CCN2CCCC(N3CCCC3)C2)cc1 (stereo unspecified)	-9.36	13.5	-4.04	16.5	8.98	22.5	9.38	19.4	9.9	15.8	-5.57
Cn1ncc2c1CN(Cc1cccnc1)CC2COCC1CC1 (stereo unspecified)	-0.107	2.74	-3.62	3.4	6.55	4.79	12.6	-15.1	4.17	8.64	-7.87
Cc1nc(CN2CCOC(CNc3cccnn3)C2)cs1 (stereo unspecified)	0.542	-8.11	-13.4	10.4	3.87	-2.81	20.2	3.75	14.3	6.17	-6.92
Cc1nn(CC(=O)N2CCC(Nc3cccnn3)CC2)c(C)c1Cl	-7.99	10.5	-2.51	1.71	10.3	-4.6	4.68	14.1	6.37	19.5	-11.8
COC(=O)C(NC(=O)C(C)C)c1cc(F)ccc1F (stereo unspecified)	-3.03	10.4	3.19	15.7	-2.43	7.12	3.38	22.8	2.91	9.76	-4.93
Cc1nccn1C1CCCN(C(=O)c2cc3ccccc3[nH]2)C1 (stereo unspecified)	-6.7	2.53	-10.1	1.72	-2.74	0.76	-4.83	27.9	-2.46	-3.8	-6.65
CN1N=C(C(=O)NCc2ccc3c(c2)CCCN3C)CCC1=O	-4.45	8.86	30.5	-1.03	4.41	0.215	21.4	0.664	6.25	10.1	-23
Cc1nn(CC(=O)N2CCN(c3ccncc3)CC2)c(C)c1Cl	-3.26	10.5	1.94	4.31	1.66	-18.9	12.6	16.3	5.32	15.6	-7.63
COc1cc(N2C[C@@H]3COC[C@]3(COc3cccnc3)C2)ncn1	-4.12	16.2	3.02	-8.65	5.38	-2.87	18.4	21.1	2.16	12.8	-1.83
